# Reference: PubChem BioAssay (EPA / NIEHS)
# Records with an inconclusive call do not appear. The source made the active and inactive calls. The calls were made as follows, unless noted: active = hit-call score of the fitted dose curve at least 0.9, where 1 is the maximum; inconclusive = response in the unintended direction; inactive = score below 0.9.
# Key:
# [1] = read-out: xenobiotic metabolism (CYP1A2), CYP1A2 (gene 1544); assay: CLD_CYP1A2_6hr: CellzDirect (CLD) Gene Expression Assay for xenobiotic metabolism (CYP1A2) at 6 hours (AID 2283663);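 as to AC50: potency is for induction meaning a rise in mRNA above DMSO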
# Summary of the method: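 mRNA levels quantified by quantitative nuclease protection assay with chemiluminescence, 6 h after dosing human primary hepatocyte cultures (two donors) across several concentrations, vehicle 0.2% DMSO. Induction fitted upward versus DMSO; phase-contrast cytotoxicity annotated.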
# [2] = read-out: alkyl and aryl transferase (GSTA2), GSTA2 (gene 2939); assay: CLD_GSTA2_6hr: CellzDirect (CLD) Gene Expression Assay for alkyl and aryl transferase (GSTA2) at 6 hours (AID 2283666)
# Summary of the method: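 GSTA2 transcript induction at 6 h, quantified by nuclease protection (qNPA) with chemiluminescent detection, in human liver primary hepatocytes exposed to several compound concentrations with 0.2% DMSO as baseline; phase-contrast morphology annotated apparent cytotoxicity.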
# [3] = CLD_ACTIN_24hr: CellzDirect (CLD) Gene Expression Assay for Baseline Control (Actin) at 24 hours (AID 2283670)
# Summary of the method: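 This 24 h qNPA (S1 nuclease protection, chemiluminescence) actin transcript readout in cultured human liver primary cells serves as baseline control. Signal is fitted upward relative to 0.2% DMSO; chemicals tested at multiple concentrations across two donor preparations.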
# [4] = read-out: glucuronosyltransferase (UGT1A1), UGT1A1 (gene 54658); assay: CLD_UGT1A1_6hr: CellzDirect (CLD) Gene Expression Assay for glucuronosyltransferase (UGT1A1) at 6 hours (AID 2283672)
# Summary of the method: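 UGT1A1 mRNA induction, read by quantitative nuclease protection assay, 6 h after dosing primary human hepatocytes (two donors, 0.2% DMSO vehicle). Gain of signal fitted relative to vehicle.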
# [5] = read-out: xenobiotic metabolism (CYP1A1), CYP1A1 (gene 1543); assay: CLD_CYP1A1_24hr: CellzDirect (CLD) Gene Expression Assay for xenobiotic metabolism (CYP1A1) at 24 hours (AID 2283673);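 also: CYP1A1 mRNA level by quantitative nuclease protection with chemiluminescence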
# Summary of the method: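 Transcript levels were read at 24 h by qNPA chemiluminescence in human liver primary cells. Cells got daily fresh dosing at multiple concentrations (vehicle 0.2% DMSO). Induction fitted upward against DMSO; phase-contrast cytotoxicity annotated.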
# [6] = read-out: ABC Transporter (ABCB11), ABCB11 (gene 8647); assay: CLD_ABCB11_24hr: CellzDirect (CLD) Gene Expression Assay for ABC Transporter (ABCB11) at 24 hours (AID 2283674; active = hit-call score of the fitted dose curve at least 0.9, where 1 is the maximum; inactive = score below 0.9)
# Summary of the method: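 ABCB11 transcript was quantified by qNPA chemiluminescence in cultured human liver hepatocytes 24 hours after dosing. Fresh dosing solutions were applied on consecutive days, against a 0.2% DMSO vehicle. Cytotoxicity was noted by phase-contrast morphology.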
# [7] = read-out: organic anion transporter (SLCO1B1), SLCO1B1 (gene 10599); assay: CLD_SLCO1B1_6hr: CellzDirect (CLD) Gene Expression Assay for organic anion transporter (SLCO1B1) at 6 hours (AID 2283668);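 also: active means mRNA induction above DMSO baseline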
# Summary of the method: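 SLCO1B1 mRNA induction measured 6 h after dosing by quantitative nuclease protection with chemiluminescent read-out, in human primary hepatocyte cultures given chemicals at several concentrations (vehicle 0.2% DMSO). Increase over DMSO baseline fitted; morphology-based cytotoxicity annotated yes/no.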
# [8] = Tanguay_ZF_120hpf_TR_legacy: (Legacy) Oregon State University Tanguay Lab 120 Hour Post-fertilization zebrafish Assay for Touch Response (AID 2283667)
# Summary of the method: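 Readout is presence or absence of touch response in 120 hpf zebrafish larvae, assessed by brightfield observation after continuous static exposure at 28C. Final vehicle was 0.64% (vol/vol) DMSO.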
# [9] = read-out: sulfotransferase (SULT2A), SULT2A1 (gene 6822); assay: CLD_SULT2A_6hr: CellzDirect (CLD) Gene Expression Assay for sulfotransferase (SULT2A) at 6 hours (AID 2283669);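 also: hits raise transcript level above the DMSO vehicle baseline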
# Summary of the method: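 Measured 6 h after dosing, SULT2A1 mRNA in human hepatocyte lysates was quantified by S1 nuclease protection with chemiluminescent detection. Increases fitted against 0.2% DMSO vehicle baseline; phase-contrast cytotoxicity recorded yes/no.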
structure (smiles),measurement,setting,value
CNC(=O)ON=C(C)SC,outcome,[1],inactive
same,outcome,[2],inactive
same,outcome,[3],inactive
same,outcome,[4],inactive
same,outcome,[5],inactive
same,outcome,[6],inactive
C[Si](Cn1cncn1)(c1ccc(F)cc1)c1ccc(F)cc1,outcome,[1],inactive
same,outcome,[7],inactive
same,outcome,[3],inactive
same,outcome,[4],inactive
same,AC50,[5],2.21 µM (active)
Nc1nc(N)nc(NC2CC2)n1,outcome,[8],inactive
same,outcome,[3],inactive
same,outcome,[4],inactive
same,outcome,[5],inactive
CCCOc1nn(C(=O)NS(=O)(=O)c2ccccc2C(=O)OC)c(=O)n1C,outcome,[2],inactive
same,outcome,[8],inactive
same,outcome,[7],inactive
same,outcome,[4],inactive
same,outcome,[5],inactive
same,outcome,[6],inactive
CCOC(=O)COc1cc(-c2nn(C)c(OC(F)F)c2Cl)c(F)cc1Cl,outcome,[1],inactive
same,outcome,[2],inactive
same,outcome,[8],inactive
same,outcome,[4],inactive
same,outcome,[5],inactive
CCOP(=S)(OCC)SCCSCC,AC50,[1],3.97 µM (active)
same,outcome,[8],inactive
same,outcome,[3],inactive
same,outcome,[4],inactive
same,AC50,[5],2.7 µM (active)
same,outcome,[6],inactive
COc1ccc(C(=CC(=O)N2CCOCC2)c2ccc(Cl)cc2)cc1OC,outcome,[2],inactive
same,AC50,[8],42.4 µM (active)
same,outcome,[7],inactive
same,outcome,[4],inactive
same,outcome,[5],inactive
C#CC(C)(C)NC(=O)c1cc(Cl)cc(Cl)c1,outcome,[8],inactive
same,outcome,[4],inactive
same,outcome,[5],inactive
same,outcome,[6],inactive
Nc1c(Cl)cc([N+](=O)[O-])cc1Cl,outcome,[1],inactive
same,AC50,[8],38.8 µM (active)
same,AC50,[5],9.35 µM (active)
CC(=NC#N)N(C)Cc1ccc(Cl)nc1,outcome,[8],inactive
same,outcome,[7],inactive
same,outcome,[4],inactive
same,outcome,[6],inactive
CCc1cccc(CC)c1N(COC)C(=O)CCl,outcome,[2],inactive
same,outcome,[8],inactive
same,outcome,[7],inactive
same,outcome,[4],inactive
same,AC50,[5],3.06 µM (active)
same,outcome,[6],inactive
O=C(O)c1cc(Oc2ccc(C(F)(F)F)cc2Cl)ccc1[N+](=O)[O-],outcome,[8],inactive
same,outcome,[4],inactive
same,outcome,[6],inactive
CCOP(=O)(OCC)Oc1cc(C)nc(C(C)C)n1,outcome,[1],inactive
same,outcome,[8],inactive
same,outcome,[7],inactive
same,outcome,[4],inactive
same,outcome,[5],inactive
same,outcome,[6],inactive
COc1cc(OC)nc(Sc2cccc(Cl)c2C(=O)O)n1,outcome,[2],inactive
same,outcome,[8],inactive
same,outcome,[4],inactive
same,outcome,[6],inactive
Cc1ccn2nc(S(=O)(=O)Nc3c(F)cccc3F)nc2n1,outcome,[1],inactive
same,outcome,[8],inactive
same,outcome,[7],inactive
same,outcome,[9],inactive
same,outcome,[3],inactive
same,outcome,[4],inactive
same,outcome,[5],inactive
CN(C)NC(=O)CCC(=O)O,outcome,[1],inactive
same,outcome,[8],inactive
same,outcome,[3],inactive
same,outcome,[4],inactive
same,outcome,[6],inactive
CNC(=O)ON=C(SC)C(=O)N(C)C,outcome,[2],inactive
same,outcome,[8],inactive
same,outcome,[7],inactive
same,outcome,[3],inactive
same,outcome,[4],inactive
same,outcome,[6],inactive
CCCCOC(=O)c1ccccc1C(=O)O,outcome,[2],inactive
same,outcome,[8],inactive
same,outcome,[7],inactive
same,outcome,[4],inactive
same,outcome,[6],inactive
FC(F)C(F)(F)OCC(Cn1cncn1)c1ccc(Cl)cc1Cl (stereo not given),AC50,[1],2.45 µM (active)
same,AC50,[8],34.8 µM (active)
same,outcome,[3],inactive
same,outcome,[4],inactive
same,AC50,[5],5.2 µM (active)
